Test results as given in the supplement of paper PMC4466140.

These binders were tested against SpBzz1-D2 (assay: SPOT peptide array binding signal intensity (averaged, normalized) (arbitrary units (background-subtracted, floor 0; scale differs between SH3 domains)); higher = stronger binding of the SH3 domain to the peptide).
How it was run: (§1)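 GST-fused SH3 domains from four yeast species were expressed in E. coli BL21(DE3), purified on glutathione Sepharose and incubated at 10 μg/ml overnight at 4°C in TBS-based blocking buffer on cellulose membranes carrying synthetic 15-mer peptides, with cysteines replaced by serines. Bound protein was detected with anti-GST antibody, an HRP anti-mouse secondary and luminol, then imaged and quantified with Genespotter. Binding signal is the normalized, background-subtracted spot intensity averaged over replicates, in arbitrary units that differ between domains.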

Binder	SPOT peptide array binding signal intensity
EREKALPPIPFTTTL	≤ 0
DDEDVPPQLPTRTKS	≤ 0

Each binder was assayed against SpCyk3 in the same assay as above.
How it was run: as §1

Binder	SPOT peptide array binding signal intensity
EREKALPPIPFTTTL	3.5
DDEDVPPQLPTRTKS	≤ 0

What follows are binders tested against SpHof1 in the same assay as above.
How it was run: as §1

Binder	SPOT peptide array binding signal intensity
EREKALPPIPFTTTL	1190
DDEDVPPQLPTRTKS	16.8

Each binder was assayed against SpHof1-2 in the same assay as above.
How it was run: as §1

Binder	SPOT peptide array binding signal intensity
EREKALPPIPFTTTL	1870
DDEDVPPQLPTRTKS	7

The binders below were run against SpHof1-3 in the same assay as above.
How it was run: as §1

Binder	SPOT peptide array binding signal intensity
EREKALPPIPFTTTL	3060
DDEDVPPQLPTRTKS	6

What follows are binders tested against SpHse1 in the same assay as above.
How it was run: as §1

Binder	SPOT peptide array binding signal intensity
EREKALPPIPFTTTL	29.2
DDEDVPPQLPTRTKS	7

Each binder was assayed against SpLsb1 in the same assay as above.
How it was run: as §1

Binder	SPOT peptide array binding signal intensity
EREKALPPIPFTTTL	≤ 0
DDEDVPPQLPTRTKS	27.5

Each binder was assayed against SpLsb4 in the same assay as above.
How it was run: as §1

Binder	SPOT peptide array binding signal intensity
EREKALPPIPFTTTL	7
DDEDVPPQLPTRTKS	7620

The binders below were run against SpMyo1 in the same assay as above.
How it was run: as §1

Binder	SPOT peptide array binding signal intensity
EREKALPPIPFTTTL	32.5
DDEDVPPQLPTRTKS	≤ 0

Each binder was assayed against SpNbp2 in the same assay as above.
How it was run: as §1

Binder	SPOT peptide array binding signal intensity
EREKALPPIPFTTTL	≤ 0
DDEDVPPQLPTRTKS	8

What follows are binders tested against SpPex13 in the same assay as above.
How it was run: as §1

Binder	SPOT peptide array binding signal intensity
EREKALPPIPFTTTL	1
DDEDVPPQLPTRTKS	≤ 0

These binders were tested against SpRvs167 in the same assay as above.
How it was run: as §1

Binder	SPOT peptide array binding signal intensity
EREKALPPIPFTTTL	38.7
DDEDVPPQLPTRTKS	1800

The binders below were run against SpSla1-D1-D2 in the same assay as above.
How it was run: as §1

Binder	SPOT peptide array binding signal intensity
EREKALPPIPFTTTL	9
DDEDVPPQLPTRTKS	≤ 0

The binders below were run against SpSla1-D3 in the same assay as above.
How it was run: as §1

Binder	SPOT peptide array binding signal intensity
EREKALPPIPFTTTL	0.5
DDEDVPPQLPTRTKS	3

What follows are binders tested against AgAbp1 in the same assay as above.
How it was run: as §1

Binder	SPOT peptide array binding signal intensity
DDEDVPPQLPTRTKS	≤ 0

These binders were tested against AgBbc1 in the same assay as above.
How it was run: as §1

Binder	SPOT peptide array binding signal intensity
DDEDVPPQLPTRTKS	14.5

Each binder was assayed against AgBem1-D1 in the same assay as above.
How it was run: as §1

Binder	SPOT peptide array binding signal intensity
DDEDVPPQLPTRTKS	1

The binders below were run against AgBzz1-D1 in the same assay as above.
How it was run: as §1

Binder	SPOT peptide array binding signal intensity
DDEDVPPQLPTRTKS	28

Each binder was assayed against AgBzz1-D2 in the same assay as above.
How it was run: as §1

Binder	SPOT peptide array binding signal intensity
DDEDVPPQLPTRTKS	11.5

Each binder was assayed against AgCyk3 in the same assay as above.
How it was run: as §1

Binder	SPOT peptide array binding signal intensity
DDEDVPPQLPTRTKS	≤ 0

The binders below were run against AgFus1 in the same assay as above.
How it was run: as §1

Binder	SPOT peptide array binding signal intensity
DDEDVPPQLPTRTKS	6.5

These binders were tested against AgHof1 in the same assay as above.
How it was run: as §1

Binder	SPOT peptide array binding signal intensity
DDEDVPPQLPTRTKS	28

The binders below were run against AgHse1 in the same assay as above.
How it was run: as §1

Binder	SPOT peptide array binding signal intensity
DDEDVPPQLPTRTKS	17

Each binder was assayed against AgLsb1 in the same assay as above.
How it was run: as §1

Binder	SPOT peptide array binding signal intensity
DDEDVPPQLPTRTKS	14

The binders below were run against AgLsb4 in the same assay as above.
How it was run: as §1

Binder	SPOT peptide array binding signal intensity
DDEDVPPQLPTRTKS	6150

What follows are binders tested against AgMyo5 in the same assay as above.
How it was run: as §1

Binder	SPOT peptide array binding signal intensity
DDEDVPPQLPTRTKS	1.75

What follows are binders tested against AgNbp2 in the same assay as above.
How it was run: as §1

Binder	SPOT peptide array binding signal intensity
DDEDVPPQLPTRTKS	≤ 0

Each binder was assayed against AgRvs167 in the same assay as above.
How it was run: as §1

Binder	SPOT peptide array binding signal intensity
DDEDVPPQLPTRTKS	53.2

What follows are binders tested against AgSho1 in the same assay as above.
How it was run: as §1

Binder	SPOT peptide array binding signal intensity
DDEDVPPQLPTRTKS	10

Each binder was assayed against AgSla1-D1-D2 in the same assay as above.
How it was run: as §1

Binder	SPOT peptide array binding signal intensity
DDEDVPPQLPTRTKS	≤ 0

Each binder was assayed against AgSla1-D3 in the same assay as above.
How it was run: as §1

Binder	SPOT peptide array binding signal intensity
DDEDVPPQLPTRTKS	≤ 0

What follows are binders tested against CaAbp1-D1 in the same assay as above.
How it was run: as §1

Binder	SPOT peptide array binding signal intensity
DDEDVPPQLPTRTKS	≤ 0

The binders below were run against CaAbp1-D2 in the same assay as above.
How it was run: as §1

Binder	SPOT peptide array binding signal intensity
DDEDVPPQLPTRTKS	≤ 0

Each binder was assayed against CaBbc1 in the same assay as above.
How it was run: as §1

Binder	SPOT peptide array binding signal intensity
DDEDVPPQLPTRTKS	45

These binders were tested against CaBem1-D1 in the same assay as above.
How it was run: as §1

Binder	SPOT peptide array binding signal intensity
DDEDVPPQLPTRTKS	9.5

The binders below were run against CaBzz1-D1 in the same assay as above.
How it was run: as §1

Binder	SPOT peptide array binding signal intensity
DDEDVPPQLPTRTKS	≤ 0

The binders below were run against CaBzz1-D2 in the same assay as above.
How it was run: as §1

Binder	SPOT peptide array binding signal intensity
DDEDVPPQLPTRTKS	≤ 0

The binders below were run against CaCyk3 in the same assay as above.
How it was run: as §1

Binder	SPOT peptide array binding signal intensity
DDEDVPPQLPTRTKS	3

The binders below were run against CaFus1 in the same assay as above.
How it was run: as §1

Binder	SPOT peptide array binding signal intensity
DDEDVPPQLPTRTKS	78

These binders were tested against CaHof1 in the same assay as above.
How it was run: as §1

Binder	SPOT peptide array binding signal intensity
DDEDVPPQLPTRTKS	7.5

Each binder was assayed against CaHse1 in the same assay as above.
How it was run: as §1

Binder	SPOT peptide array binding signal intensity
DDEDVPPQLPTRTKS	27

These binders were tested against CaLsb1 in the same assay as above.
How it was run: as §1

Binder	SPOT peptide array binding signal intensity
DDEDVPPQLPTRTKS	6.5

Each binder was assayed against CaLsb4 in the same assay as above.
How it was run: as §1

Binder	SPOT peptide array binding signal intensity
DDEDVPPQLPTRTKS	6780

What follows are binders tested against CaMyo5 in the same assay as above.
How it was run: as §1

Binder	SPOT peptide array binding signal intensity
DDEDVPPQLPTRTKS	2

Each binder was assayed against CaNbp2 in the same assay as above.
How it was run: as §1

Binder	SPOT peptide array binding signal intensity
DDEDVPPQLPTRTKS	≤ 0

These binders were tested against CaRvs167 in the same assay as above.
How it was run: as §1

Binder	SPOT peptide array binding signal intensity
DDEDVPPQLPTRTKS	1080

The binders below were run against CaRvs167-3 in the same assay as above.
How it was run: as §1

Binder	SPOT peptide array binding signal intensity
DDEDVPPQLPTRTKS	3.5

Each binder was assayed against CaSho1 in the same assay as above.
How it was run: as §1

Binder	SPOT peptide array binding signal intensity
DDEDVPPQLPTRTKS	≤ 0

The binders below were run against CaSla1-D1-D2 in the same assay as above.
How it was run: as §1

Binder	SPOT peptide array binding signal intensity
DDEDVPPQLPTRTKS	≤ 0

Each binder was assayed against CaSla1-D3 in the same assay as above.
How it was run: as §1

Binder	SPOT peptide array binding signal intensity
DDEDVPPQLPTRTKS	≤ 0

The binders below were run against ScAbp1 in the same assay as above.
How it was run: as §1

Binder	SPOT peptide array binding signal intensity
DDEDVPPQLPTRTKS	≤ 0

Each binder was assayed against ScBbc1 in the same assay as above.
How it was run: as §1

Binder	SPOT peptide array binding signal intensity
DDEDVPPQLPTRTKS	0.5

These binders were tested against ScBem1-D1 in the same assay as above.
How it was run: as §1

Binder	SPOT peptide array binding signal intensity
DDEDVPPQLPTRTKS	≤ 0

The binders below were run against ScBzz1-D1 in the same assay as above.
How it was run: as §1

Binder	SPOT peptide array binding signal intensity
DDEDVPPQLPTRTKS	6

Each binder was assayed against ScBzz1-D2 in the same assay as above.
How it was run: as §1

Binder	SPOT peptide array binding signal intensity
DDEDVPPQLPTRTKS	22

These binders were tested against ScCyk3 in the same assay as above.
How it was run: as §1

Binder	SPOT peptide array binding signal intensity
DDEDVPPQLPTRTKS	1

These binders were tested against ScFus1 in the same assay as above.
How it was run: as §1

Binder	SPOT peptide array binding signal intensity
DDEDVPPQLPTRTKS	6

These binders were tested against ScHof1 in the same assay as above.
How it was run: as §1

Binder	SPOT peptide array binding signal intensity
DDEDVPPQLPTRTKS	16.5

The binders below were run against ScHse1 in the same assay as above.
How it was run: as §1

Binder	SPOT peptide array binding signal intensity
DDEDVPPQLPTRTKS	23.5

The binders below were run against ScLsb1 in the same assay as above.
How it was run: as §1

Binder	SPOT peptide array binding signal intensity
DDEDVPPQLPTRTKS	576

These binders were tested against ScLsb2 in the same assay as above.
How it was run: as §1

Binder	SPOT peptide array binding signal intensity
DDEDVPPQLPTRTKS	≤ 0

The binders below were run against ScLsb3 in the same assay as above.
How it was run: as §1

Binder	SPOT peptide array binding signal intensity
DDEDVPPQLPTRTKS	9300

What follows are binders tested against ScLsb4 in the same assay as above.
How it was run: as §1

Binder	SPOT peptide array binding signal intensity
DDEDVPPQLPTRTKS	3020

These binders were tested against ScMyo3 in the same assay as above.
How it was run: as §1

Binder	SPOT peptide array binding signal intensity
DDEDVPPQLPTRTKS	≤ 0

What follows are binders tested against ScMyo5 in the same assay as above.
How it was run: as §1

Binder	SPOT peptide array binding signal intensity
DDEDVPPQLPTRTKS	≤ 0

Each binder was assayed against ScNbp2 in the same assay as above.
How it was run: as §1

Binder	SPOT peptide array binding signal intensity
DDEDVPPQLPTRTKS	≤ 0

Each binder was assayed against ScPex13 in the same assay as above.
How it was run: as §1

Binder	SPOT peptide array binding signal intensity
DDEDVPPQLPTRTKS	1570

What follows are binders tested against ScRvs167 in the same assay as above.
How it was run: as §1

Binder	SPOT peptide array binding signal intensity
DDEDVPPQLPTRTKS	1980

Each binder was assayed against ScSho1 in the same assay as above.
How it was run: as §1

Binder	SPOT peptide array binding signal intensity
DDEDVPPQLPTRTKS	6

Each binder was assayed against ScSla1-D1-D2 in the same assay as above.
How it was run: as §1

Binder	SPOT peptide array binding signal intensity
DDEDVPPQLPTRTKS	1

The binders below were run against ScSla1-D3 in the same assay as above.
How it was run: as §1

Binder	SPOT peptide array binding signal intensity
DDEDVPPQLPTRTKS	0.5

What follows are binders tested against SpAbp1-D1 in the same assay as above.
How it was run: as §1

Binder	SPOT peptide array binding signal intensity
DDEDVPPQLPTRTKS	≤ 0

What follows are binders tested against SpBbc1 in the same assay as above.
How it was run: as §1

Binder	SPOT peptide array binding signal intensity
DDEDVPPQLPTRTKS	3.75

These binders were tested against SpBzz1-D1 in the same assay as above.
How it was run: as §1

Binder	SPOT peptide array binding signal intensity
DDEDVPPQLPTRTKS	0.5
